# Experiments:
# Format in all cases: functional
# [1] = tested on: Plasmodium falciparum; assay: GSK_TCMDC: Inhibition of Plasmodium falciparum 3D7 in whole red blood cells, using parasite LDH activity as an index of growth. Test compounds present at 2uM
# [2] = tested on: Plasmodium falciparum; assay: GSK_TCMDC: Inhibition of Plasmodium falciparum Dd2 in whole red blood cells, using parasite LDH activity as an index of growth. Test compounds present at 2uM
# [3] = tested on: HepG2; assay: GSK_TCMDC: Percent inhibition of human HepG2 cell line. Test compounds present at 10uM.
structure (smiles),measurement,setting,value
CN(CCCCCNC(=O)/C=C/c1ccc(Cl)c(Cl)c1)CCc1c[nH]c2ccccc12,Inhibition,[1],91%
same,Inhibition,[2],18%
same,Inhibition,[3],40%
COc1ccc2ncc(F)c(CCN3CC[C@H](NCc4cc5c(s4)CCCN5)[C@H](O)C3)c2n1.Cl,Inhibition,[1],96%
same,Inhibition,[2],16%
same,Inhibition,[3],2%
COc1ccc(NC(=O)N2CCc3ccc(OCCN(C(C)C)C(C)C)cc32)cc1C(F)(F)F.O=C(O)C(F)(F)F,Inhibition,[1],90%
same,Inhibition,[2],6%
same,Inhibition,[3],0%
Br.c1cc(C2=NC3CCCCC3N2)ccc1OCCCCCOc1ccc(C2=NC3CCCCC3N2)cc1 (stereo not drawn),Inhibition,[1],100%
same,Inhibition,[2],23%
same,Inhibition,[3],80%
CC(=NNC(S)=NCCc1ccccc1)c1ccccn1,Inhibition,[1],100%
same,Inhibition,[2],99%
same,Inhibition,[3],73%
CCCCCN1CCCC1CNS(=O)(=O)c1cccc(C(=O)Nc2cccc(C(F)(F)F)c2)c1.O=C(O)C(F)(F)F (stereo not drawn),Inhibition,[1],96%
same,Inhibition,[2],12%
same,Inhibition,[3],15%
O=C(Nc1ccc(Cl)cc1)Nc1cccc(-c2ccc(-c3nc4ccccc4[nH]3)cc2)c1,Inhibition,[1],87%
same,Inhibition,[2],6%
same,Inhibition,[3],19%
CCOc1ccc(-c2nc(NC(=O)COc3ccc(OC)cc3)sc2C)cc1,Inhibition,[1],99%
same,Inhibition,[2],87%
same,Inhibition,[3],0%
COCCOc1ccc(Nc2nccc(-c3c(-c4cccc(NC(=O)c5c(F)cccc5F)c4)nn4ccccc34)n2)cc1Cl,Inhibition,[1],99%
same,Inhibition,[2],97%
same,Inhibition,[3],53%
COc1ccc2nc(-c3ccc(C(=O)NCCCN4CCN(c5cc(Cl)ccc5OC)CC4)cc3OC)[nH]c2c1,Inhibition,[1],100%
same,Inhibition,[2],24%
same,Inhibition,[3],0%
Nc1cccc(CNCc2cccc(-c3cccc(-c4nc5ccccc5[nH]4)c3)c2)c1.O=C(O)C(F)(F)F,Inhibition,[1],100%
same,Inhibition,[2],84%
same,Inhibition,[3],1%
CCNc1cc(C)nc(Nc2ccc(NC(=O)c3ccc(OC)c(OC)c3)cc2)n1,Inhibition,[1],100%
same,Inhibition,[2],65%
same,Inhibition,[3],19%
O=C(Nc1cccc(C(F)(F)F)c1)Nc1ccc2nonc2c1,Inhibition,[1],98%
same,Inhibition,[2],76%
same,Inhibition,[3],0%
COc1ccc(-c2ccc(NC(=O)c3cccc(F)c3)cc2)cc1CNC(C)C.O=C(O)C(F)(F)F,Inhibition,[1],97%
same,Inhibition,[2],14%
same,Inhibition,[3],17%
Cc1cc(O)nc(NC#N)n1,Inhibition,[1],99%
same,Inhibition,[2],3%
same,Inhibition,[3],8%
O=C(N[C@@H](Cc1ccccc1)C(=O)NC1CCCCC1)c1ccc(O)c(-c2cccc(C(F)(F)F)c2)c1,Inhibition,[1],96%
same,Inhibition,[2],36%
same,Inhibition,[3],11%
CCCCCc1cc(OC(=O)CCCN(CC)CC)c2c(c1)OC(C)(C)C=C2C1=CCN(Cc2ccc3ccccc3c2)CC1,Inhibition,[1],100%
same,Inhibition,[2],92%
same,Inhibition,[3],94%
O=C(/C=C/c1ccc(Cl)c(Cl)c1)NCCCCCN1CCC(NC(=O)NCCc2ccccc2)CC1,Inhibition,[1],100%
same,Inhibition,[2],7%
same,Inhibition,[3],23%
COc1ccc(-n2nc(C(=O)NCCC3=CCCCC3)c3ccccc3c2=O)cc1,Inhibition,[1],94%
same,Inhibition,[2],59%
same,Inhibition,[3],0%
CCCCN1CCN(Cc2cccc(NC(=O)c3ccc(Cl)c(Cl)c3)c2)CC1.O=C(O)C(F)(F)F,Inhibition,[1],88%
same,Inhibition,[2],24%
same,Inhibition,[3],21%
CN1CCCN(Cc2cccc(-c3ccc(NC(=O)c4cccc(C#N)c4)cc3)c2)CC1.O=C(O)C(F)(F)F,Inhibition,[1],100%
same,Inhibition,[2],96%
same,Inhibition,[3],27%
CC1Cc2ccccc2N1CC(=O)Nc1cc(C(F)(F)F)ccc1-n1cncn1 (stereo not drawn),Inhibition,[1],97%
same,Inhibition,[2],97%
same,Inhibition,[3],17%
COc1cc(OC)cc(-c2nnc(Sc3ccc(C#N)c([N+](=O)[O-])c3)n2C)c1,Inhibition,[1],95%
same,Inhibition,[2],77%
same,Inhibition,[3],1%
NC1CCN(c2nc(NCCCc3ccc(O)cc3)nc(NCc3cccc4ccccc34)n2)CC1.O=C(O)C(F)(F)F,Inhibition,[1],100%
same,Inhibition,[2],2%
same,Inhibition,[3],12%
O=C(NCC1CCC(C(=O)NCCc2ccc(Cl)c(Cl)c2)CC1)c1ccc(O)c(-c2ccc(Cl)c(Cl)c2)c1 (stereo not drawn),Inhibition,[1],94%
same,Inhibition,[2],12%
same,Inhibition,[3],0%
COc1ccc2cc(-c3nc(-c4c(Cl)cccc4Cl)[nH]c3-c3ccnc(NCCCN4CCCCC4C)c3)ccc2c1.O=C(O)C(F)(F)F (stereo not drawn),Inhibition,[1],94%
same,Inhibition,[2],86%
same,Inhibition,[3],19%
NCc1cccc(-c2cccc(CNC3CCN(Cc4ccccc4)CC3)c2)c1.O=C(O)C(F)(F)F,Inhibition,[1],100%
same,Inhibition,[2],45%
same,Inhibition,[3],9%
O=C(/C=C/c1ccc(Cl)c(Cl)c1)NCCCCCN1CC[C@H](NC(=O)Nc2ccc(Oc3ccccc3)cc2)C1,Inhibition,[1],100%
same,Inhibition,[2],14%
same,Inhibition,[3],47%
CCCc1cc2c3c(N)nc(N)nc3ccc2n1C(CC)CC,Inhibition,[1],100%
same,Inhibition,[2],73%
same,Inhibition,[3],70%
Cl.NCC(=O)Nc1cccc(Nc2nccc(-c3c(-c4cccc(NC(=O)c5ccccc5)c4)nn4ccccc34)n2)c1,Inhibition,[1],96%
same,Inhibition,[2],87%
same,Inhibition,[3],45%
COc1cc2nc(Nc3ccc4c(c3)OCCO4)nc(N)c2cc1OC.Cl,Inhibition,[1],100%
same,Inhibition,[2],80%
same,Inhibition,[3],13%

# — ChEMBL document CHEMBL1157539, “Thousands of chemical starting points for antimalarial lead identification” (Nature, 2010)
